Measured values reported in PubChem BioAssay (NCATS).
Records with an inconclusive call do not appear. Activity calls are given as the source filed them. Unless noted, calls come from the whole dose curve.

Experiments:
[1] = target: Estrogen receptor (Homo sapiens) (UniProt P03372); assay: qHTS assay for small molecule antagonists of estrogen receptor alpha signaling (AID 588513; active = well fitted curve in the direction sought with a large enough effect in the signal ratio, with a control signal flat, not every such curve was filed as active; the % refers to the signal ratio; note: % is set by controls: 0 for no effect and ±100 for the full control effect)
How it was run: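 Antagonist-mode qHTS in ER-alpha-UAS-bla HEK 293 cells: compound titration, 0.5nM estradiol for 18 h, CCF4 fluorescence, Hill-derived IC50.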

[2] = target: Glucocorticoid receptor (Homo sapiens) (UniProt P04150); assay: qHTS assay for small molecule agonists of glucocorticoid receptor signaling (AID 588532; active = well fitted curve in the direction sought with a large enough effect in the signal ratio, with a control signal flat; the % refers to the signal ratio;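 note: 100% = dexamethasone at 0.1 µM and 0% = DMSO only wells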); conditions: HeLa MMTV-bla, beta-lactamase ratio, agonist, 18 h; activation: stronger effect = higher value, percent of dexamethasone control, DMSO zero
How it was run: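 Quantitative HTS using CellSensor MMTV-bla HeLa cells in charcoal/dextran-treated serum; compounds tested up to 92 uM. After 18 h at 37 C, CCF4 dye reported reporter induction.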

[3] = target: Peroxisome proliferator-activated receptor delta (Homo sapiens) (UniProt Q03181); assay: qHTS assay for small molecule agonists of peroxisome proliferator-activated receptor delta signaling (AID 588534);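 note: 0% = DMSO basal wells and 100% = positive control agonist at 10 µM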
How it was run: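 Titration series tested in agonist mode on beta-lactamase reporter cells; 18 hrs at 37 C after a 5 hr pre-incubation. Readout: CCF4 fluorescence, 2 hrs RT. Hill equation gives EC50 and maximal response.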

[4] = target: Vitamin D3 receptor (Homo sapiens) (UniProt P11473); assay: qHTS assay for small molecule antagonists of vitamin D receptor signaling (AID 588541);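 note: receptor activated by calcitriol during compound treatment; series mostly up to about 77 µM; % is set by controls: 0 for no effect and ±100 for the full control effect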
How it was run: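 Antagonist-mode beta-lactamase reporter assay: HEK293T VDR-UAS-bla cells were exposed to titrated compound alongside 1-alpha,25-dihydroxyvitamin D3 at 3 nM final for 16 h. Values were normalized to the 50 nM agonist control and DMSO basal, with IC50 and efficacy from Hill equation fits.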

[5] = target: Vitamin D3 receptor (Homo sapiens) (UniProt P11473); assay: qHTS assay for small molecule agonists of vitamin D receptor signaling (AID 588543);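 note: 0% = DMSO basal and 100% = reference agonist control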
How it was run: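 Measured: β-lactamase reporter activity (CCF4, 405 nm excitation, 460/530 nm emission) in HEK293T VDR-UAS-bla cells after 16 h compound exposure at 37 °C. Normalization against 50 nM 1α,25-dihydroxyvitamin D3 and DMSO; Hill-fit EC50.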

[6] = qHTS assay for small molecule agonists of retinoid X receptor alpha signaling (AID 588544); conditions: HEK293T RXRa-UAS-bla, beta-lactamase reporter, 18 h; 530 nm emission;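 for activation: 0% = DMSO basal wells and 100% = reference agonist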
[7] = target: Retinoic acid receptor RXR-alpha (Homo sapiens) (UniProt P19793); assay: as above
[8] = target: Thyroid hormone receptor beta (Homo sapiens) (UniProt P10828); assay: qHTS assay for small molecule agonists of thyroid hormone receptor beta signaling (AID 588545);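 note: 0% = DMSO only and 100% = 10 nM T3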
How it was run: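 TR-UAS-bla GripTite HEK 293 cells (2500/well, medium with 2% charcoal/dextran FBS) were treated in agonist mode for 18 h at 37 C, titrated. Beta-lactamase was read by CCF4 ratio after 2 h; normalized to 10 nM T3 (100%) and DMSO, Hill-fitted for EC50 and efficacy.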

[9] = qHTS assay for small molecule antagonists of retinoid X receptor alpha signaling (AID 588546; active = well fitted inhibition curve with a large enough effect in the signal ratio, with a control signal flat, not every such curve was filed as active; the % refers to the signal ratio;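 note: cells stimulated with 9-cis-retinoic acid as agonist; % is set by controls: 0 for no effect and ±100 for the full control effect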); conditions: HEK293T RXRa-UAS-bla, beta-lactamase ratio, antagonist mode; measured here: W530 green channel, cytotoxicity proxy
How it was run: (§1)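 Beta-lactamase reporter inhibition, read as CCF4 fluorescence ratio (ex 405, em 460/530 nm) after 2 h at RT. HEK293T UAS-bla cells, 2500/well, were stimulated with 9-cis-RA at 500 or 100 nM final alongside test compound for 18 h at 37 C.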

[10] = target: Retinoic acid receptor RXR-alpha (Homo sapiens) (UniProt P19793); assay: as above; conditions: HEK293T RXRa-UAS-bla, beta-lactamase ratio, antagonist mode
How it was run: as §1

[11] = target: Thyroid hormone receptor beta (Homo sapiens) (UniProt P10828); assay: qHTS assay for small molecule antagonists of thyroid hormone receptor beta signaling (AID 588547; active = well fitted inhibition curve with a large enough effect in the signal ratio, with a control signal flat, not every such curve was filed as active; the % refers to the signal ratio;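 note: cells stimulated with 0.4 nM T3 agonist during compound exposure; series mostly up to about 77 µM; % is set by controls: 0 for no effect and ±100 for the full control effect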); conditions: TR-UAS-bla HEK293, beta-lactamase ratio, antagonist mode, 18 h
How it was run: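 Inhibition of T3-driven (0.4nM final) beta-lactamase reporter activity was measured over 0.59 nM to 92 uM compound after 18 h at 37 C. The cells were GripTite HEK293 TR-UAS-bla in charcoal/dextran-stripped serum, with CCF4 ratio read-out and IC50 from Hill fits.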

[12] = qHTS assay for small molecule activators of the p53 signaling pathway (AID 651743; active = well fitted activation curve with a large enough effect in the signal ratio, not every such curve was filed as active; the % refers to the signal ratio; note: series mostly up to about 92 µM; % of control where 0% means no effect); conditions: HCT-116 p53RE-bla, beta-lactamase FRET ratio, 16 h; activation: stronger effect = higher value
How it was run: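 A beta-lactamase reporter under p53 response element control, stably carried by HCT-116 cells, reported pathway activation. Test compounds were applied for 16 hours at 37 C, and fluorescence was measured 2 hours after adding the B/G FRET substrate.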

[13] = qHTS assay for environmental chemicals that activate the Aryl hydrocarbon Receptor (AhR) signaling pathway (AID 651777; active = well fitted curve in the direction sought with a large enough effect; an effect the other way counts as inactive or inconclusive; note: % of control where 0% means no effect; nearly all actives have a fitted effect of over 15% in size); conditions: 1A2-DRE human hepatoma cells, luciferase, 24 h; activation: stronger effect = higher value
How it was run: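 Reporter gene assay: hepatoma cells with DRE/CYP1A2-luciferase, 24 hr compound incubation at 37 C, 5% CO2, luminescence after One-Glo (30 min, RT).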

[14] = target: Peroxisome proliferator-activated receptor alpha (Homo sapiens) (UniProt Q07869); assay: qHTS assay for small molecule agonists of the peroxisome proliferator-activated receptor alpha (PPARalpha) signaling pathway (AID 651778; active = well fitted curve in the direction sought with a large enough effect; an effect the other way counts as inactive or inconclusive; note: % of control where 0% means no effect); conditions: PathHunter PPARalpha complementation, chemiluminescence, 6 h; max response: stronger effect = higher value
How it was run: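 Chemiluminescence from complemented enzyme reported PPARalpha activation in cells after 6 hr of compound treatment at 37 C. The detection reagent was incubated for 60 min at room temperature, and compounds were scored as agonists.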

[15] = qHTS assay for small molecule agonists of the antioxidant response element (ARE) signaling pathway measured by Nrf2-dependant transcriptional activity - cell viability counter screen (AID 720653; active = well fitted curve in the direction sought with a large enough effect in the repeat runs; an effect the other way counts as inactive or inconclusive; note: % is set by controls: 0 for no effect and ±100 for the full control effect); conditions: ARE-bla HepG2 viability, CellTiter-Glo ATP luminescence, 16 h; max response: stronger effect = lower value
How it was run: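 Cytotoxicity counter screen: intracellular ATP quantified by CellTiter-Glo luminescence in the same ARE-bla HepG2 plates, after 16 h compound exposure and a 2 h beta-lactamase substrate step.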

[16] = qHTS assay for cell viability of HEK293 cells (AID 743288; active = well fitted curve in the direction sought with a large enough effect; an effect the other way counts as inactive or inconclusive; note: % is set by controls: 0 for no effect and ±100 for the full control effect; nearly all actives have a fitted effect of over 50% in size); conditions: ATP luminescence (CellTiter-Glo), 18 h; max response: stronger effect = lower value
How it was run: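 HEK293, 18 h, 37 C, ATP luminescence. Cells at 2,000/well were allowed at least 5 h to settle before dosing; CellTiter-Glo developed 30 min at RT.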

[17] = qHTS assay for cell viability of the p53RE-bla HCT-116 cell line (AID 743292; active = well fitted curve in the direction sought with a large enough effect; an effect the other way counts as inactive or inconclusive; note: % is set by controls: 0 for no effect and ±100 for the full control effect; nearly all actives have a fitted effect of over 55% in size)
How it was run: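 ATP-based luminescence, 16 h compound exposure at 37 C, p53RE-bla HCT-116 cells at 4,000/well.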

[18] = target: Nuclear receptor subfamily 1 group I member 2 (Rattus norvegicus) (UniProt Q9R1A7); assay: qHTS assay for small molecule activators of the rat pregnane X receptor (rPXR) signaling pathway (AID 651751; call rule not given here; note: 0% is about no effect); conditions: rPXR reporter cells, luciferase (One-Glo), 24 h
[19] = target: Estrogen receptor (Homo sapiens) (UniProt P03372); assay: qHTS assay for small molecule agonists of estrogen receptor alpha signaling (AID 588514);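 note: 0% = vehicle only and 100% = reference agonist; nearly all actives have a fitted effect of over 70% in size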
How it was run: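 Read-out: CCF4 fluorescence from a beta-lactamase reporter in ER-alpha-UAS-bla HEK 293 cells after 18 hrs of compound exposure at 37 C. Normalized to 20 nM 17-beta-estradiol (100%) and DMSO (0%).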

[20] = qHTS assay for small molecule agonists of the antioxidant response element (ARE) signaling pathway measured by Nrf2-dependant transcriptional activity (AID 720636; active = well fitted curve in the direction sought with a large enough effect in the repeat runs; an effect the other way counts as inactive or inconclusive;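 note: HepG2 cells with an ARE-driven luciferase reporter; % of control where 0% means no effect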)
How it was run: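 Nrf2-dependent transcription is measured in ARE-luc HepG2 cells: compound is applied for 16 hr at 37 C after a 6 hr attachment period, and luciferase activity is quantified by luminescence using ONE-Glo.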

Sequence of Thyroid hormone receptor beta (Homo sapiens) (P10828 whole entry, looked up): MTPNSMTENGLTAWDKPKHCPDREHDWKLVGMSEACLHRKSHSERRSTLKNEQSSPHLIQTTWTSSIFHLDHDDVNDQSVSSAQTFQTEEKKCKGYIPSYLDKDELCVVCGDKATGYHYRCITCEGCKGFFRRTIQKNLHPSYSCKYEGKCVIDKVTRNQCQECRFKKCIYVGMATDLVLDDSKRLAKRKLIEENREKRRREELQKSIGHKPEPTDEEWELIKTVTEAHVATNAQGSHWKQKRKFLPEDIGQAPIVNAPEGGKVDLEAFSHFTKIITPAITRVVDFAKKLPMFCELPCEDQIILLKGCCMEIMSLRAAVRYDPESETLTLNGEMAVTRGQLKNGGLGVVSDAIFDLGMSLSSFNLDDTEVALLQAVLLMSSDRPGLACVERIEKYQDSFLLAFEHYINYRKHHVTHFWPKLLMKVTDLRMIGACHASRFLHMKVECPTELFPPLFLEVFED
Sequence of Peroxisome proliferator-activated receptor delta (Homo sapiens) (Q03181 whole entry, looked up): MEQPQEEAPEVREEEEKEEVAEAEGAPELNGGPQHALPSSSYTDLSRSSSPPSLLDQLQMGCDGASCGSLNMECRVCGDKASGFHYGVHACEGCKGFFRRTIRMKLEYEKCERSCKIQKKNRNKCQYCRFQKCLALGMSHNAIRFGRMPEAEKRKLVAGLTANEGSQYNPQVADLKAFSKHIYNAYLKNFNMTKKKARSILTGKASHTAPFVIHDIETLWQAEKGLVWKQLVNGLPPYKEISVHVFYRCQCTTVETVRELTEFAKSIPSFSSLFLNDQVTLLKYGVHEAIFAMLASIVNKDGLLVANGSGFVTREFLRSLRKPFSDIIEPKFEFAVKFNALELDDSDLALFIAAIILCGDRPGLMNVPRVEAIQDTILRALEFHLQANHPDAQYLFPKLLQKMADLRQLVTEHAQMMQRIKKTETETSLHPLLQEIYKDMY
Sequence of Retinoic acid receptor RXR-alpha (Homo sapiens) (P19793 whole entry, looked up): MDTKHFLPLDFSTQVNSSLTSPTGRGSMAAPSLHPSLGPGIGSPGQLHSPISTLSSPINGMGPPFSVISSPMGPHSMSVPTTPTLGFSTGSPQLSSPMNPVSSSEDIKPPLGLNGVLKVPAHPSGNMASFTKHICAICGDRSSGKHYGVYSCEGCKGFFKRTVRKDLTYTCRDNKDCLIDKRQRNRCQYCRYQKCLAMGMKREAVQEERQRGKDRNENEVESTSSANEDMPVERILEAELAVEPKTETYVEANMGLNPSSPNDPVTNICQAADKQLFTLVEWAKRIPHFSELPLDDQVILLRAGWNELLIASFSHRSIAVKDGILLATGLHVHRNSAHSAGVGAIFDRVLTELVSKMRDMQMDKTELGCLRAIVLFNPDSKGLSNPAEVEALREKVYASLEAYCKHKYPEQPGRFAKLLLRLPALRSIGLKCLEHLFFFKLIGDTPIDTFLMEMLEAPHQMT
Sequence of Peroxisome proliferator-activated receptor alpha (Homo sapiens) (Q07869 whole entry, looked up): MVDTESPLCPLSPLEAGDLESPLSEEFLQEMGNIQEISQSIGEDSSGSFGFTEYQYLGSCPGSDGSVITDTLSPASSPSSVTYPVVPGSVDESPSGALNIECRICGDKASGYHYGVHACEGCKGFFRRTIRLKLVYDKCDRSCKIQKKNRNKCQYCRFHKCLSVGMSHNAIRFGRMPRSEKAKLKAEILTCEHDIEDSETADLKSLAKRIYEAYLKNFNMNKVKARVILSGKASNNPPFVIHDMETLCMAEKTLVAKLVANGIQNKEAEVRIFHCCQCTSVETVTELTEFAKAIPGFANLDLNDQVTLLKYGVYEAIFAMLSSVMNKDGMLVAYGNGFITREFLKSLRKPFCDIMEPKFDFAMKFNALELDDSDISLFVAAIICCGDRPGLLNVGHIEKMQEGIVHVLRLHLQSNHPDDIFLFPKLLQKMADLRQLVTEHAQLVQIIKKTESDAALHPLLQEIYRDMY
Sequence of Estrogen receptor (Homo sapiens) (P03372 whole entry, looked up): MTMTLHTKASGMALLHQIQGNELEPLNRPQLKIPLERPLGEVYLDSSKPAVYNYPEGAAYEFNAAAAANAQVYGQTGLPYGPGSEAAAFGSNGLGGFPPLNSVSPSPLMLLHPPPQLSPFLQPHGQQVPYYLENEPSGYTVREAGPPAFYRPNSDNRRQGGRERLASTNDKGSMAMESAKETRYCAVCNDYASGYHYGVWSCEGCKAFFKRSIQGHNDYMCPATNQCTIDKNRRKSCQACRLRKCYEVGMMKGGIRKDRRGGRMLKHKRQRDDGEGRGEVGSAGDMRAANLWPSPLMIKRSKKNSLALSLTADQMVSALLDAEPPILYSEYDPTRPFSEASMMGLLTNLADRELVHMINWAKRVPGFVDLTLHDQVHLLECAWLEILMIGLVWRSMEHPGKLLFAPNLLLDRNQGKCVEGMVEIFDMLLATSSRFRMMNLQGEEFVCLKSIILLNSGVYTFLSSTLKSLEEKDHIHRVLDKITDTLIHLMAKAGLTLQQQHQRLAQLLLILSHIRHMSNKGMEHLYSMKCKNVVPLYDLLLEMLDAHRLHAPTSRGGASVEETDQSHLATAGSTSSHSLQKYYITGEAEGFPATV
Sequence of Nuclear receptor subfamily 1 group I member 2 (Rattus norvegicus) (Q9R1A7 whole entry, looked up): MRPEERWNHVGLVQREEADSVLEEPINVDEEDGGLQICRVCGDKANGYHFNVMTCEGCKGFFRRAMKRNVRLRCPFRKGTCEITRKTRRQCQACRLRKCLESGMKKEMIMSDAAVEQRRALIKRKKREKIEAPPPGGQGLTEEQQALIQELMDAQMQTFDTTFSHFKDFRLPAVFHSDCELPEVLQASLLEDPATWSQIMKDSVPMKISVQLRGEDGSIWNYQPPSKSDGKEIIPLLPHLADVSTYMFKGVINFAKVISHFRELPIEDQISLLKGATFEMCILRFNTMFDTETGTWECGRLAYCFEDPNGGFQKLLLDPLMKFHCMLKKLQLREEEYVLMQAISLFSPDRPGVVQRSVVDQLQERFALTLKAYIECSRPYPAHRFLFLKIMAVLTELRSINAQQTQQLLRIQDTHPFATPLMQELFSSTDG
Sequence of Glucocorticoid receptor (Homo sapiens) (P04150 whole entry, looked up): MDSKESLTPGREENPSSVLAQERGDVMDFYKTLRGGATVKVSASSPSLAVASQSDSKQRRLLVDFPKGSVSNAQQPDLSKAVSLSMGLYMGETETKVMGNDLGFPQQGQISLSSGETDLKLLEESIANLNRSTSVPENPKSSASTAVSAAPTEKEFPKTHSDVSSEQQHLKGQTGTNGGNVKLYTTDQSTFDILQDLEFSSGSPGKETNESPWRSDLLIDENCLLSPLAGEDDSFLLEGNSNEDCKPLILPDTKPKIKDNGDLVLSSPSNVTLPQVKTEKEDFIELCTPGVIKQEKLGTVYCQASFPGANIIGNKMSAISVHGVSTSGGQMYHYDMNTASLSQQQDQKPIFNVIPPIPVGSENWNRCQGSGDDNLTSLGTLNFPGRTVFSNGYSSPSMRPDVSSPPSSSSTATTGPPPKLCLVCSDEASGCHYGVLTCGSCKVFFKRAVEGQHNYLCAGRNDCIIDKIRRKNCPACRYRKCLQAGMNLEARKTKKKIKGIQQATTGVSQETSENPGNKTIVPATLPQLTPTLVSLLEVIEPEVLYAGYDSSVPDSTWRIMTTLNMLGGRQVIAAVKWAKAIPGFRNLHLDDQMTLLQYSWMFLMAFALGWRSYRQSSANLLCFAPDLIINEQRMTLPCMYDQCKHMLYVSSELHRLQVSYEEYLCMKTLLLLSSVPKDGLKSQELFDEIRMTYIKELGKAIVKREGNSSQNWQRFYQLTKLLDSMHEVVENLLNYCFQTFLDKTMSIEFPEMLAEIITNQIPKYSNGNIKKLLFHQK
Sequence of Vitamin D3 receptor (Homo sapiens) (P11473 whole entry, looked up): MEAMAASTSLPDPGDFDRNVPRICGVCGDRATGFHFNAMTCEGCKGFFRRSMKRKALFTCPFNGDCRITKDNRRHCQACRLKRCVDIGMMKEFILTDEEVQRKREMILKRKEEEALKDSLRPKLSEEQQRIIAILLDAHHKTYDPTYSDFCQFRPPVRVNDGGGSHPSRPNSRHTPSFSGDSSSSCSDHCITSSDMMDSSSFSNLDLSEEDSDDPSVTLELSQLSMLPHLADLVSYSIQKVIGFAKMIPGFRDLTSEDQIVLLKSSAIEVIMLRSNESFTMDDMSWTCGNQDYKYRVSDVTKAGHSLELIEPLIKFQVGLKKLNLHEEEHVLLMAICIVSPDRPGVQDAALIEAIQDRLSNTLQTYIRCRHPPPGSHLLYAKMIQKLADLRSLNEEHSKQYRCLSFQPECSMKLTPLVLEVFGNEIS

CC(C)C(=O)OCC(C)(C)C(OC(=O)C(C)C)C(C)C (stereo unspecified)
inactive: Potency [1] | activation [2] -2.67% | outcome [3] | Potency [4] | outcome [5] | Potency [7] | Potency [8] | max response [10] -12.8% | activity change % (negative = inhibition) [11] 4.21% | activation [12] -0.206% | activation [13] 1.77% | max response [14] -1.27% | max response [15] -12.6% | max response [16] -13% | Potency [17] | max response [18] 2.02%
-5.68%: max response [9]
-9.99%: max response [6]

CC(C)(C)OOC(C)(C)c1ccc(C(C)(C)OOC(C)(C)C)cc1
inactive: Potency [19] | activation [2] -6.76% | outcome [3] | Potency [4] | outcome [5] | Potency [7] | Potency [8] | max response [10] -5.44% | activity change % (negative = inhibition) [11] 10.7% | activation [12] 0.499% | activation [13] 0.613% | max response [14] 0.719% | Potency [20] | max response [15] -7.74% | max response [16] -8.57% | Potency [17] | max response [18] 4.08%
-15.9%: max response [9]
-9.77%: max response [6]

Nc1ccc([N+](=O)[O-])cc1Cl
inactive: Potency [1] | activation [2] -4.74% | outcome [3] | Potency [4] | outcome [5] | Potency [7] | Potency [8] | max response [10] -1.45% | activity change % (negative = inhibition) [11] -8.47% | activation [12] -0.946% | activation [13] 3.47% | max response [14] -5.45% | Potency [20] | max response [15] 3.06% | max response [16] -1.89% | Potency [17] | max response [18] 2.06%
-11.1%: max response [9]
-7.96%: max response [6]

CS/C(C)=N/OC(=O)N(C)SN(C)C(=O)O/N=C(\C)SC
inactive: Potency [19] | activation [2] 10.5% | outcome [3] | Potency [8] | max response [10] 15.5% | activity change % (negative = inhibition) [11] -7.26% | activation [12] -1.16% | activation [13] 3.44% | max response [14] -1.01% | Potency [20] | max response [15] 6.17% | max response [16] -6.07% | Potency [17] | max response [18] -5.16%
3.2%: max response [9]

COC(=O)c1ccccc1CS(=O)(=O)NC(=O)Nc1nc(OC)cc(OC)n1
inactive: Potency [1] | activation [2] -0.772% | outcome [3] | Potency [4] | outcome [5] | Potency [7] | Potency [8] | max response [10] -11% | activity change % (negative = inhibition) [11] 15.6% | activation [12] -2.78% | activation [13] -0.954% | max response [14] -0.343% | Potency [20] | max response [15] -5.06% | max response [16] -8.65% | Potency [17] | max response [18] -0.458%
-9.59%: max response [6]
1.62%: max response [9]

CC(C)(c1ccccc1)c1cc(-n2nc3ccccc3n2)c(O)c(C(C)(C)c2ccccc2)c1
-5.71%: max response [6]
inactive: Potency [1] | activation [2] -6.85% | outcome [3] | Potency [4] | outcome [5] | Potency [7] | max response [10] 0.796% | activation [13] -0.0851% | max response [14] -0.734% | Potency [20] | max response [15] 4.77% | max response [18] 2.09%
-10.8%: max response [9]

O=S(=O)(c1ccc(O)cc1)c1ccc(O)cc1
inactive: Potency [1] | activation [2] -0.412% | outcome [3] | outcome [5] | Potency [7] | Potency [8] | max response [10] 15.4% | activity change % (negative = inhibition) [11] 5% | activation [12] -2.48% | activation [13] -1.25% | max response [14] -4.37% | Potency [20] | max response [15] -5.42% | Potency [17] | max response [18] -2.78%
-5.39%: max response [9]
-2.49%: max response [6]

Clc1ccc(C(Cl)(Cl)Cl)cc1
-6.16%: max response [6]
-19.4%: max response [9]
inactive: Potency [1] | activation [2] 0.824% | Potency [7] | Potency [8] | max response [10] -3.2% | activity change % (negative = inhibition) [11] -0.364% | activation [12] -4.01% | activation [13] 0.701% | max response [14] -0.649% | Potency [20] | max response [15] -2.36% | max response [16] -0.236% | Potency [17] | max response [18] 2.13%

COc1nc(C)nc(NC(=O)NS(=O)(=O)c2ccccc2CCC(F)(F)F)n1
inactive: Potency [19] | activation [2] -2.83% | Potency [4] | outcome [5] | Potency [7] | Potency [8] | max response [10] -8.68% | activity change % (negative = inhibition) [11] 9.28% | activation [12] 1.94% | activation [13] 0.656% | max response [14] -1.05% | Potency [20] | max response [15] 3.55% | max response [16] 0.421% | max response [18] 1.14%
-27.4%: max response [6]
-4.25%: max response [9]

CCNc1nc(NC(C)(C)C)nc(SC)n1
-0.223%: max response [6]
inactive: Potency [1] | activation [2] 4.35% | outcome [3] | Potency [4] | outcome [5] | Potency [7] | Potency [8] | activity change % (negative = inhibition) [11] 6.54% | activation [12] 13.8% | activation [13] 0.606% | max response [14] 1.46% | Potency [20] | max response [15] -11.3% | Potency [17] | max response [18] 2.02%

CCOP(=O)(OCC)SCSCC
inactive: Potency [19] | outcome [3] | outcome [5] | Potency [7] | max response [10] -5.71% | activity change % (negative = inhibition) [11] 4.37% | activation [12] 4.72% | activation [13] 0.0868% | max response [14] -4.89% | Potency [20] | max response [15] 2.19% | max response [16] -3.03% | Potency [17] | max response [18] -5.9%
-15.2%: max response [9]
-4.7%: max response [6]
